Source: PubChem
Only a selection was taken, and hits are over-represented in it overall.
TDP1 cell CPT: growth inhibition of DT40 Tdp1-/-;hTDP1 cells with camptothecin (screen for TDP1 inhibitors) | chicken DT40 Tdp1-/-;hTDP1 cells + 20 nM CPT, ATP luminescence, 48 h | Potency, µM (top dose mostly 46.2 µM), usual class: inhibitors | actives 12% (n = 420,000); note: nearly all actives have a fitted effect of over 55% in size
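Chicken DT40 Tdp1-/- cells stably complemented with human TDP1 were seeded at 400 cells/well in medium containing 20 nM camptothecin, exposed to pin-transferred compounds, and grown at 37 °C for at least 48 hr. Viability was read as ATP luminescence.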
12-LOX inh: blocks human arachidonate 12S-lipoxygenase. AID 1671190. actives 1.1% (n = 580,000). P18054. purified 12hLO, xylenol orange hydroperoxide absorbance. Potency, µM (series often up to 108 µM), most hits filed as inhibitors
Target sequence (P18054 whole entry, looked up): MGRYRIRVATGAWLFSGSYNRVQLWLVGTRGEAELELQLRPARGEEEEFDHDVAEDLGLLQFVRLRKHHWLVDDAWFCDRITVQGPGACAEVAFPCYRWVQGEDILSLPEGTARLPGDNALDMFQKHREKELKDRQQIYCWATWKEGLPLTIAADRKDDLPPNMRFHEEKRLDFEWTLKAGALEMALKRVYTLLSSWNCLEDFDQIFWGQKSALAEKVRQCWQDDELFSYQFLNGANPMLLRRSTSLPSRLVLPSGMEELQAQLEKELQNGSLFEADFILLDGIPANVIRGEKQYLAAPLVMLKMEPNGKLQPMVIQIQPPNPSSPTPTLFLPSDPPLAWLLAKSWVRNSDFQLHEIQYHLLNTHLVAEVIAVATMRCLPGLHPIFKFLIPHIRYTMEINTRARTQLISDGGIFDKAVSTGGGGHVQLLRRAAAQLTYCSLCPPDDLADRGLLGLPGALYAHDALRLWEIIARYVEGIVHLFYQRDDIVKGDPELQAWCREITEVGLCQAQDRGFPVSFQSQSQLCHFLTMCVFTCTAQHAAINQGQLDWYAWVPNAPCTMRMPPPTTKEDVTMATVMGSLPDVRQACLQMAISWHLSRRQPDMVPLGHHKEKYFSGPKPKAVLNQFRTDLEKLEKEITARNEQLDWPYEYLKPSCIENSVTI
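Purified human 12hLO at 150 nM in 25 mM Hepes, 0.01% Triton X-100, pH 7.0, preincubated 15 min at room temperature with compound. Reaction started with 40 uM arachidonic acid, 30 min at room temperature. Hydroperoxide measured by Fe-xylenol orange, 573/405 nm absorbance ratio.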
TDP1 cell noCPT: qHTS for Inhibitors of human tyrosyl-DNA phosphodiesterase 1 (TDP1): qHTS in cells in absence of CPT | Potency, µM (doses to about 46.2 µM), actives largely listed as inhibitors | actives 15% (n = 420,000) | DT40 Tdp1-/- hTDP1 cells, no CPT, ATP luminescence, 48 h; note: nearly all actives have a fitted effect of over 55% in size
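Readout: luminescence from CellTiter-Glo after 30 min in the dark at RT. Cells: DT40 Tdp1-/- with stable hTDP1, 400/well. Exposure: compounds alone, ≥48 hr, 37 °C.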
IL1B secr inh: inflammasome signaling inhibition, IL-1 beta readout. THP-1 LPS/ATP IL-1B secretion, AlphaLISA, 16 h; active compounds read low. AID 743279. activity change, % at 57.5 µM. actives 4.7% (n = 360,000); in the data active = activity change below about -50%; inconclusive = mostly about -30% to -49%
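THP-1 cells pretreated 1 hr with compounds (up to 57.5 uM final), then stimulated with LPS (250 ng/mL final) plus ATP (1.25 mM final); secreted IL-1B measured by AlphaLISA after 16 hr, decreased signal indicating inhibition.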
HT1080-NT tox: kills 2HG-producing HT-1080-NT fibrosarcoma cells | HT-1080-NT fibrosarcoma viability, CellTiter-Glo ATP luminescence, 48 h | Potency, µM (doses to about 46.1 µM), most hits filed as cytotoxic | actives 1.6% (n = 360,000);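 note: NT is the 2HG producing partner of a matched IDH1 knockdown line; nearly all actives have a fitted effect of over 55% in size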
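Compounds were tested in concentration-response format on HT-1080-NT cells for 48 hours at 37 degrees C. Cell viability came from CellTiter-Glo luminescence; curves were classified by r2, response magnitude and activity.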
HT1080 IDH1KD tx: toxicity to HT-1080 IDH1 knockdown cells (counter line). actives 2% (n = 360,000). Potency, µM (series often up to 46.1 µM), most hits filed as cytotoxic. HT-1080 IDH1 knockdown viability, ATP luminescence, 48 h. AID 686971
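Knockdown cells (IDH1KD HT-1080) received compounds 2 h after plating at 750 cells/well and were kept 48 h at 37 °C in 5% FBS RPMI. A CellTiter-Glo luminescence read gave % activity for curve fitting.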
Hits are given with their value; – = inactive; ? = inconclusive; · = no result given; [ ] = another dose, or the depositor's remark. Unless noted, calls come from the whole dose curve; as a rule, active = well fitted curve in the direction sought with a large enough effect; inconclusive = small, poorly fitted or top-dose-only effect, or another doubt; inactive = no such curve, though single readings can be large; an effect the other way counts as inactive or inconclusive.

SMILES | TDP1 cell CPT | 12-LOX inh | TDP1 cell noCPT | IL1B secr inh | HT1080-NT tox | HT1080 IDH1KD tx
CCc1nc(Nc2cccc(O)c2)c2oc3ccccc3c2n1 | ? | · | 26µM | ? | ? | ?
COc1cccc(C(=O)Nc2ccc(C(=O)c3ccncc3)cc2)c1 | ? | – | ? | – | ? | –
CN(Cc1ccc(F)cc1)C(=O)c1cccc(S(=O)(=O)N2CCN(c3ccccc3)CC2)c1 | ? | ? | 23.1µM | – | – | –
O=S(=O)(Nc1ccc(Cl)c(N2CCCS2(=O)=O)c1)c1ccccc1 | · | – | · | · | · | ·
O=C(CSC1=NCCS1)Nc1ccnc2ccccc12 | 6.51µM | – | 9.2µM | ? | ? | –
Brc1ccc2ncnc(NCc3ccccc3)c2c1 | 7.3µM | – | 8.2µM | ? | ? | –[9.24 µM]
N#CCCn1cc(/C=N/O)c(-c2ccc(-c3ccccc3)cc2)n1 | 23µM | – | ? | – | ? | ?
Oc1c(Br)cc(Br)cc1CNc1cccc2cccnc12 | 16.4µM | 14.1µM | ? | – | – | ?
CCOCc1c(C(=O)Nc2ccc(OC)nc2)oc2ccccc12 | – | – | 18.4µM | – | – | –
COc1ccc(-c2cc(C(=O)NC3CC3)c3c(C4CCCN4)nn(C)c3n2)cc1 (stereo not drawn) | · | –[6.33 µM] | · | · | · | ·
CN(C)c1ccnc(Nc2ccccc2)c1C#N | – | – | – | – | – | –
Clc1ccccc1-c1nc(NC2CCNCC2)c2ccccc2n1 | 10.3µM | ? | 25.9µM | · | · | ·
CC(NC(=O)c1cc(F)c(F)c(F)c1F)c1ccc(-n2ccnc2)cc1 (stereo not drawn) | 23.1µM | – | ? | ? | – | –
Cc1cccnc1NC(=O)c1ccc(C2SCCCS2)cc1 | · | – | · | · | · | ·
c1ccc(CCc2nc3ccccc3[nH]2)cc1 | – | – | ? | – | – | –
O=C(NC[C@H]1Cn2c(-c3ccccc3)cnc2CO1)c1ccccc1 | · | – | · | · | · | ·
COC(=O)N1CCCCC1c1cc(C(=O)Nc2ccc(OC)cc2C)no1 (stereo not drawn) | – | – | – | – | – | –
FC(F)(F)c1ccc(C2=Nc3ccccc3NC(c3cccs3)=N2)cc1 | – | – | ? | · | · | ·
COc1cccc(-c2ccc3ncnc(NCc4ccccc4)c3c2)c1 | ? | – | 21µM | · | · | ·
Cc1ccc(NC(=O)c2sc3nc(-c4cc5ccccc5oc4=O)[nH]c(=O)c3c2C)c(C)c1 | – | – | – | · | · | ·
CCOc1ccccc1CNC(=O)c1c(OCC)cc(=O)n2c1CCCC2 | · | – | · | · | · | ·
COc1cc(NC(=O)c2ccc(-c3cccc(F)c3)o2)ccc1NC(=O)c1ccccc1Cl | 18.4µM | – | 18.4µM | – | – | –
CC(C)N1C(=O)C2(CCCC2)C1C(=O)N1CCN(Cc2ccccc2)CC1 (stereo not drawn) | · | – | · | · | · | ·
CCOC(=O)c1c(-c2ccccc2Cl)cn2ccccc12 | ? | – | ? | – | – | –
Cc1cccc(NC(=S)NC(=O)c2cccs2)n1 | – | – | – | – | 1.3µM | 5.6µM
SMILES | TDP1 cell CPT | 12-LOX inh | TDP1 cell noCPT | IL1B secr inh | HT1080-NT tox | HT1080 IDH1KD tx
O=C(Nc1cccnc1)NC1CCCCC1 | – | – | – | – | – | –
CCOC(=O)[C@]12CCCC=C1N(CCC1=CCCCC1)C(=O)[C@H](CC(=O)NCCCN1CCCC1=O)C2 | ? | – | ? | – | – | –
COCC1CCCN(Cc2ccc3c(c2)CN(C(=O)c2cccnc2OC)CCO3)C1 (stereo not drawn) | –[9.04 µM] | – | – | · | · | ·
CCCNS(=O)(=O)c1cccc(C(=O)NC2CCCc3ccccc32)c1 (stereo not drawn) | – | – | – | – | – | –
COc1ccc(N=Cc2nc(-c3ccccc3)oc2OC(C)=O)cc1 | ? | – | 13µM | – | – | –
Cc1cc(C)c2sc(NC(=O)C3=COCCO3)nc2c1 | – | – | – | -58 | – | –
Cc1ccc([C@H]2C[C@H](n3cc(C4CC4)nn3)[C@@H](O)CN2CC2CCCCC2)cc1 | ? | ? | 18.4µM | – | ? | ?
COc1cccc(CN(C)C(=O)COc2ccc(C(=O)c3ccc(Cl)cc3)cc2)c1OC | ? | – | 23µM | – | ? | ?
Cc1ccc2c(c1)C(=O)C(=O)N2CC1COc2ccccc2O1 (stereo not drawn) | 2.31µM | – | 2.31µM | -92.7 | – | ?
Cc1ccc(S(=O)(=O)N2CCN(Cc3ccccc3C(F)(F)F)CC2)cc1 | – | 1.1µM | – | – | – | –[9.24 µM]
CCCCn1c(CCNC(=O)c2ccco2)nc2ccccc21 | ? | – | ? | – | – | –
O=C(NC1CCCCC1)N1CCc2ccccc2C1 | – | – | – | -79 | – | –
FC(F)(F)c1ccc(Nc2nnnc3ccccc23)cc1 | ? | – | 3.7µM | – | – | –
Cc1ncccc1C(=O)N1CC(=O)N(C2CCCCC2)CC(OCc2ccccc2)C1 (stereo not drawn) | · | – | · | · | · | ·
Cc1noc(-c2cn(C3CCN(C(=O)c4cccc(Cl)c4)C3)nn2)n1 (stereo not drawn) | · | – | · | · | · | ·
COc1ccc(CN2CCN(Cc3ccccc3C(F)(F)F)CC2)c(OC)c1 | ? | ? | 16µM | – | ? | ?
CCCCCC(=O)N1C[C@H](n2cc(C3CC3)nn2)[C@@H](O)C[C@@H]1c1ccccc1 | – | – | ? | – | – | –
CC1CCCC(NC(=O)c2ccc3c(=O)n(CC4CCCO4)c(=O)[nH]c3c2)C1C (stereo not drawn) | ? | – | 18.4µM | – | – | –
CCN(CC)c1ccc(NC(=O)c2cc(OC)cc(OC)c2)c(C)c1 | 1.3µM | – | 1.3µM | – | 3.66µM | 4.61µM
